{"source": "PubChem BioAssay AID540276", "about": "(National Center for Advancing Translational Sciences (NCATS), 2011)", "note": "“And” between values parts separate entries of the source, which are not always exact repeats. Equal values may be shown once. Hit rate of the full screen: of about 300,000 compounds, about 5,400 (1.8%) were called active. Not shown: some 28% with an inconclusive outcome. Calls follow the shape of the full dose curve; tested in HEK293 cells. The full list was thinned out, with actives kept by preference. A structure can be active in one record and inactive in another. % is scaled to controls: 0 for no effect and ±100 for the full control effect; potency is read from the fitted curve at half-maximal effect.", "data": [{"test": "qHTS for inhibitors of binding or entry into cells for Marburg Virus", "conditions": "Marburg virus pseudotyped entry inhibition, cell reporter; series mostly up to 37.8 µM; activity change, negative = inhibition: at the top concentration", "values": [{"smiles": "Cn1c(SCC(=O)N2CCCc3ccccc32)nc2ccccc2c1=O", "Potency": "12.6 µM (active)"}, {"smiles": "O=C(Nc1cccc(S(=O)(=O)NC2=NCCC2)c1)c1ccc(F)cc1F", "activity change, negative = inhibition": "-0.493% [at 46.1 µM] (inactive)"}, {"smiles": "CCCn1nc(NS(=O)(=O)c2ccc(F)cc2)c2cc3ccccc3nc21", "activity change, negative = inhibition": "-1.54% [at 46.1 µM] (inactive)"}, {"smiles": "CN(C(=O)CC1C(=O)NCCN1Cc1ccc2ccccc2c1)C1CCOCC1", "note": "(configuration not stated)", "activity change, negative = inhibition": "18.8% (inactive)"}, {"smiles": "CCn1cc(CN2CCC(C(=O)Nc3cccc(-c4cccc(Cl)c4)c3)CC2)cn1", "Potency": "12.6 µM (active)"}, {"smiles": "N#Cc1ccc(C(c2nnnn2CCc2ccccc2)N2CCCCCC2)cc1", "note": "(configuration not stated)", "Potency": "20.6 µM (active)"}, {"smiles": "CN(Cc1ccccc1)C(=O)C1CCCN(c2ncnc3c2nc2n3CCCCC2)C1", "note": "(configuration not stated)", "activity change, negative = inhibition": "-26.2% [at 46.1 µM] (inactive)"}, {"smiles": "CNN/C(N=Cc1ccc([N+](=O)[O-])s1)=N\\S(=O)(=O)c1cc(C)c(Cl)cc1SCc1ccccc1", "activity change, negative = inhibition": "-8.61% (inactive)"}, {"smiles": "O=C(c1cccc(S(=O)(=O)N2CCOCC2)c1)N1CCOCC1", "activity change, negative = inhibition": "14% (inactive)"}, {"smiles": "Cc1ccc(CN2CCNC(=O)C2CC(=O)NCc2csc(C(C)C)n2)cc1", "note": "(configuration not stated)", "activity change, negative = inhibition": "10.2% (inactive)"}, {"smiles": "CCc1ccccc1NC(=S)N(CCN1CCCCCC1)Cc1ccco1", "activity change, negative = inhibition": "3.1% [at 46.1 µM] (inactive)"}, {"smiles": "CC(C)Cn1c(=O)c2ccccc2n2c(CCC(=O)NCc3ccccn3)nnc12", "activity change, negative = inhibition": "22.8% [at 46.1 µM] (inactive)"}, {"smiles": "CC(C)(C)CC(C)(C)NCC(O)COCCOc1ccc(Br)cc1", "note": "(configuration not stated)", "Potency": "4.61 µM (active)"}, {"smiles": "Cc1ccc(S(=O)(=O)c2cc3c(=O)n4cccc(C)c4nc3n(CCc3ccccc3)c2=N)cc1C", "activity change, negative = inhibition": "1.23% (inactive)"}, {"smiles": "O=C1NC(=O)C(CCc2ccccc2)(c2ccccc2)N1", "note": "(configuration not stated)", "activity change, negative = inhibition": "-23.1% (inactive)"}, {"smiles": "COc1ccccc1CN1CCNC(=O)C1CC(=O)N(C)CC1CCOCC1", "note": "(configuration not stated)", "activity change, negative = inhibition": "6.02% [at 46.1 µM] (inactive)"}, {"smiles": "Cn1c(N)c(C(=O)COC(=O)/C=C/c2cccc(C(F)(F)F)c2)c(=O)n(C)c1=O", "activity change, negative = inhibition": "17.7% (inactive)"}, {"smiles": "CCCCc1nc2cc(C(=O)NCCc3cnn(C)c3)ccc2o1", "activity change, negative = inhibition": "1.86% (inactive)"}, {"smiles": "Cc1ccc(NC(=O)CCCNC(=O)c2ccc(Cl)cc2)cc1S(=O)(=O)N1CCCCC1", "activity change, negative = inhibition": "-11% (inactive)"}, {"smiles": "Nn1c(SCC(=O)Nc2ccc3c(c2)CCC3)nnc1C1CC1", "activity change, negative = inhibition": "-14.3% (inactive)"}, {"smiles": "Cc1ccc(CS(=O)Cc2ccc(C(=O)N3CCOCC3)o2)cc1", "note": "(configuration not stated)", "activity change, negative = inhibition": "26.3% [at 46.1 µM] (inactive)"}, {"smiles": "O=C1c2ccccc2C(=O)C1C(=O)C1CC1", "activity change, negative = inhibition": "2.92% [at 46.1 µM] (inactive)"}, {"smiles": "O=C(Nc1cccc(Cl)c1Cl)c1ccccc1NC(=O)C1CC=CCC1C(=O)O", "note": "(configuration not stated)", "activity change, negative = inhibition": "-14.1% [at 46.1 µM] (inactive)"}, {"smiles": "CSCCC(NC(=O)COc1ccccc1)C(=O)N(C)CC(=O)Nc1ccc(C)cc1", "note": "(configuration not stated)", "activity change, negative = inhibition": "-5.2% (inactive)"}, {"smiles": "CCOc1ccc(-n2c(SCC(=O)Nc3cc(C(=O)O)ccc3Cl)nc3ccccc3c2=O)cc1", "activity change, negative = inhibition": "21.7% [at 46.1 µM] (inactive)"}, {"smiles": "CCN(CCCNC(=O)CSc1cc(=O)n(C)c2cc(Cl)ccc12)Cc1ccccc1", "Potency": "11.2 µM (active)"}, {"smiles": "COc1ccc2[nH]c3c(c2c1)CCN(C(=O)CCC1CCCC1)C3c1ccc(F)cc1", "note": "(configuration not stated)", "Potency": "0.631 µM (active)"}, {"smiles": "CCN(C(=O)COC(=O)c1c(C)nn(-c2ccccc2)c1Cl)c1c(N)n(Cc2ccccc2)c(=O)[nH]c1=O", "activity change, negative = inhibition": "0.394% (inactive)"}, {"smiles": "CC(=O)N1CCc2ccc(N)cc21", "activity change, negative = inhibition": "-11.8% [at 46.1 µM] (inactive)"}, {"smiles": "c1c2c(cc3sc(N4CCCCC4)nc13)OCCO2", "Potency": "0.562 µM (active)"}, {"smiles": "CCOc1ccc(S(=O)(=O)N2CCN(C(=S)NCC3CCCO3)CC2)cc1", "note": "(configuration not stated)", "activity change, negative = inhibition": "22.4% [at 46.1 µM] (inactive)"}, {"smiles": "COc1ccc(OCC(O)CNCCNc2nccc(C(F)(F)F)n2)cc1", "note": "(configuration not stated)", "activity change, negative = inhibition": "-10.5% (inactive)"}, {"smiles": "C=CCN1CCN(C(=O)CCCc2ccccc2)CC1", "Potency": "2.51 µM (active)"}, {"smiles": "NS(=O)(=O)c1cccc(NC(=O)COC(=O)c2cc([N+](=O)[O-])ccc2N2CCCC2)c1", "activity change, negative = inhibition": "-19.3% (inactive)"}, {"smiles": "CN(CC(O)COc1ccc(S(=O)(=O)N2CCOCC2)cc1Cl)C1CCCCC1", "note": "(configuration not stated)", "Potency": "10 µM (active)"}, {"smiles": "CCCCCCCCn1c2c(c(=N)c3c1CCC3)CCCC2", "Potency": "5.01 µM (active)"}, {"smiles": "c1ccc2c(c1)CSc1sccc1C2=C1CCNCC1", "Potency": "6.51 µM (active)"}, {"smiles": "Cc1c(CCO)c(=O)[nH]n1C(=O)c1c(F)cccc1F", "Potency": "2.06 µM (active)"}, {"smiles": "Clc1ccc(Nc2ncnc3c2nnn3Cc2ccccc2)cc1", "activity change, negative = inhibition": "1.6% [at 46.1 µM] (inactive)"}, {"smiles": "CCCCCN(C(=O)CCC(=O)OCC(=O)NC1CCC(C)CC1)c1c(N)n(CCCC)c(=O)[nH]c1=O", "note": "(configuration not stated)", "activity change, negative = inhibition": "-5.54% (inactive)"}, {"smiles": "COc1cc(/C=N/NC(=O)c2cccnc2)ccc1OC(=O)c1cccc(Br)c1", "activity change, negative = inhibition": "2.52% (inactive)"}, {"smiles": "CN1CCN(c2ccc(NC(=O)c3cc(Cl)c4c(c3)OCCO4)cc2)CC1", "activity change, negative = inhibition": "-14.5% [at 46.1 µM] (inactive)"}, {"smiles": "COc1ccc(N(CC(=O)N2CCOCC2)S(=O)(=O)c2ccccc2)cc1Cl", "activity change, negative = inhibition": "16.6% (inactive)"}, {"smiles": "O=[N+]([O-])c1ccc(S(=O)(=O)Nc2cccc(-c3ccc(N4CCCC4)nn3)c2)cc1", "activity change, negative = inhibition": "19.4% (inactive)"}, {"smiles": "O=C1C(=O)N(CCN2CCOCC2)[C@@H](c2ccccn2)/C1=C(/O)c1ccc(F)cc1", "activity change, negative = inhibition": "1.86% (inactive)"}, {"smiles": "O=C(CCc1ccc(S(=O)(=O)N2CCOCC2)cc1)Nc1ccc2ccccc2c1", "activity change, negative = inhibition": "-24% (inactive)"}, {"smiles": "O=C(O)c1ccc2c(=O)n3c(nc2c1)/C(=C/c1ccc(OC(F)F)cc1OC(F)F)CC3", "activity change, negative = inhibition": "14.9% [at 46.1 µM] (inactive)"}, {"smiles": "Cc1cccc(NC(=O)c2cccnc2Cl)n1", "activity change, negative = inhibition": "4.02% [at 46.1 µM] (inactive)"}, {"smiles": "CN1CCN(C(=O)C(=O)c2cn(CC(=O)N3CCCC3)c3ccccc23)CC1", "activity change, negative = inhibition": "-14.1% (inactive)"}, {"smiles": "Cn1c(Cc2cccc3ccccc23)nnc1SCC(=O)N1CCN(c2cccc(Cl)c2)CC1", "Potency": "12.6 µM (active)"}, {"smiles": "Cc1cc(NC(=O)c2cc3ccccc3o2)no1", "activity change, negative = inhibition": "10.1% [at 46.1 µM] (inactive)"}, {"smiles": "COc1ccc2[nH]c3nc(SCC(=O)NC4CC4)nnc3c2c1", "Potency": "inactive"}, {"smiles": "Cc1cc(Oc2ccccc2)nc(N2CCOCC2)n1", "activity change, negative = inhibition": "0.114% (inactive)"}, {"smiles": "Cc1ccc(NC(=O)c2ccccn2)cc1S(=O)(=O)N1CCOCC1", "activity change, negative = inhibition": "1.1% (inactive)"}, {"smiles": "CCOc1ccc(S(=O)(=O)Nc2ccc(S(=O)(=O)Nc3cc(OC)ccc3OC)cc2)cc1", "activity change, negative = inhibition": "-15.2% (inactive)"}, {"smiles": "O=C(CCl)NNc1nc(-c2ccccc2)c2cc(Cl)ccc2n1", "Potency": "6.31 µM (active)"}, {"smiles": "COc1cc(-n2c(=S)[nH]c3ccc(C)cc3c2=O)c(Cl)cc1Cl", "Potency": "5.62 µM (active)"}, {"smiles": "Cc1cc(C)nc(-n2nc(C)cc2NC(=O)c2ccc(Br)o2)n1", "activity change, negative = inhibition": "4.69% (inactive)"}, {"smiles": "COc1cc(-c2noc(C3CCCN(S(=O)(=O)c4cccc(Cl)c4)C3)n2)cc(OC)c1OC", "note": "(configuration not stated)", "Potency": "inactive and 9.2 µM (active)"}, {"smiles": "O=C1CN(C(=O)COc2c(Cl)cccc2Cl)c2ccccc2N1", "activity change, negative = inhibition": "18.3% (inactive)"}, {"smiles": "C#CC(C)(CC)NC(=O)Cn1nnc(-c2ccc(OCc3c(F)cccc3Cl)cc2)n1", "note": "(configuration not stated)", "activity change, negative = inhibition": "-6.24% [at 46.1 µM] (inactive)"}, {"smiles": "CCOC(=O)c1ccc(NC(=O)CSc2ncccn2)cc1", "activity change, negative = inhibition": "5.39% (inactive)"}, {"smiles": "COC(=O)NC1(C(F)(F)F)NC(=O)N(C2CCCCC2)C1=O", "note": "(configuration not stated)", "activity change, negative = inhibition": "0.437% (inactive)"}, {"smiles": "COc1cccc(NC(=O)C/C(C)=N/NC(=O)C2CCCCC2)c1", "activity change, negative = inhibition": "0.161% (inactive)"}, {"smiles": "Cc1cccc(N2C(=O)C[C@@H](N3CCN(Cc4ccc(Cl)cc4)CC3)C2=O)c1", "activity change, negative = inhibition": "-3.25% (inactive)"}, {"smiles": "CC(=O)c1ccc(NC(=O)C(C)OC(=O)c2ccc(NS(=O)(=O)c3ccc4[nH]c(=O)[nH]c4c3)cc2)cc1", "note": "(configuration not stated)", "activity change, negative = inhibition": "6.38% (inactive)"}, {"smiles": "Cn1ncc2c(Nc3cccc4ccccc34)ncnc21", "activity change, negative = inhibition": "5.72% [at 46.1 µM] (inactive)"}]}]}
